Source: PubChem BioAssay (NCI)
The panel holds about 83,000 compounds, 20% with a hit somewhere; the sample as a whole holds those more often.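 How to read the values: 0–100, growth inhibition (40 = 60% inhibited); 0, no net growth; -100 to 0, cell death (-40 = 40% of starting cells died; -100 = all dead).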 Active and inactive are the calls of the source. How the source made its calls: active means growth percent below 10; inactive means the rest.

Tested on: CCRF-CEM leukemia
Test: NCI-60 one-dose screen, 48 h (100 = growth as untreated, 0 = no growth, -100 = all killed)
Conditions: 10 µM

Structure (SMILES)	growth
O=C(O)c1ccccc1NCc1ccco1	98.6% (inactive)
C/C(=C\c1cc(Cl)ccc1OCC(=O)O)[N+](=O)[O-]	80.1% (inactive)
CSC[C@H](NC(=O)COc1cccc2cnccc12)C(=O)NC(Cc1ccccc1)C(O)C(=O)N1CSC[C@H]1C(=O)NC(C)(C)C (stereo not given in full)	111% (inactive)
COC1=CC(=O)c2nc(Cl)ccc2C1=O	1.69% (active)
CCOC(=O)CCCC(=O)OCC	110% (inactive)
N#Cc1ccc(NC(=O)Nc2cccc(C#N)c2)cc1	72.4% (inactive)
CC(C)=C(NC(=O)c1ccccc1)C(=O)O	7.71% (active)
Cc1cc2nc(CC(=O)c3cccc([N+](=O)[O-])c3)c(=O)[nH]c2cc1C	76.3% (inactive)
COc1cc(C(=O)N/N=C/c2cccc([N+](=O)[O-])c2)cc(OC)c1OC	62.1% (inactive)
CN(C)C(C)(C)CC(C)(C)C	89.8% (inactive)
O=c1cc(-c2ccccc2)[nH]c2c1CCCC2	32.6% (inactive)
CC1(c2ccccc2)NC(=O)NC1=O (stereo not given)	102% (inactive)
CCCNC(=O)c1ccc(S(N)(=O)=O)cc1	81.6% (inactive)
COC(=O)c1[nH]c(=O)c(C#N)c(C(=O)OC)c1C(=O)c1ccccc1	105% (inactive)
O=C(O)[C@@H]1[C@H]2C[C@H]3c4[nH]c5ccccc5c4CCN3C[C@@H]2CC[C@@H]1O	103% (inactive)
CCCCOC(OCCCC)c1ccccc1	105% (inactive)
CC1(O)OC(COc2ccc(Cl)cc2)COC1O (stereo not given)	98.7% (inactive)
CNc1nc(NC)c2cn[nH]c2n1	5.44% (active)
CC(C)=NNc1ccc([N+](=O)[O-])cc1[N+](=O)[O-]	42.2% (inactive)

Structure (SMILES)	growth
CC(=O)CC(=O)N(C)C	73.7% (inactive)
Nc1ccc(N=Nc2ccc(S(=O)(=O)O)cc2)c2ccccc12	102% (inactive)
COc1cc(OC)c2ccc(=O)oc2c1	106% (inactive)
c1ccc(Sc2ccccc2)cc1	97.7% (inactive)
Cc1ccc(/C=C2\SC(=S)N(c3ccc(F)cc3)C2=O)o1	89.2% (inactive)
COc1ccc2c(NCCCCCCCCNc3c4ccccc4nc4cc(OC)ccc34)c3ccccc3nc2c1	-42.4% (active)
CC1C(=O)c2ccccc2CC1C(=O)O (stereo not given)	99.1% (inactive)
Cc1nc2ccccc2c2nnc(SCC(=O)N(Cc3ccccc3)c3ccccc3)n12	85.4% (inactive)
CCCCC(O)c1ccccc1 (stereo not given)	107% (inactive)
O=S(=O)(O)c1ccc(O)c2ccccc12	99.4% (inactive)
O=C1Cc2ccccc2C(=O)O1	85.8% (inactive)
Nc1nc(OCc2ccccc2)c2[nH]cnc2n1	143% (inactive)
Cc1c(C(=O)O)c(=O)n(-c2ccccc2)n1C	108% (inactive)
O=[N+]([O-])c1ccc(-c2noc(-c3cccs3)n2)cc1	93.6% (inactive)
CC(=O)OCC1OC(OC2=C(CC=C(C)C)C(=O)c3ccccc3C2=O)C(OC(C)=O)C(OC(C)=O)C1OC(C)=O (stereo not given)	-25.8% (active)
CCCCC/C=N/Nc1nc(C)cc(=O)[nH]1	105% (inactive)
[O-][N+](=Nc1cccc(Cl)c1)c1cccc(Cl)c1	111% (inactive)
COc1ccc(-c2cc3c(nn2)-c2ccccc2C3=O)cc1	28.6% (inactive)

Tested on: MOLT-4 leukemia
Test: as above
Conditions: 10 µM

Structure (SMILES)	growth
O=C(O)c1ccccc1NCc1ccco1	104% (inactive)
C/C(=C\c1cc(Cl)ccc1OCC(=O)O)[N+](=O)[O-]	96.9% (inactive)
CSC[C@H](NC(=O)COc1cccc2cnccc12)C(=O)NC(Cc1ccccc1)C(O)C(=O)N1CSC[C@H]1C(=O)NC(C)(C)C (stereo not given in full)	101% (inactive)
COC1=CC(=O)c2nc(Cl)ccc2C1=O	-27.4% (active)
CCOC(=O)CCCC(=O)OCC	101% (inactive)
N#Cc1ccc(NC(=O)Nc2cccc(C#N)c2)cc1	78.7% (inactive)
CC(C)=C(NC(=O)c1ccccc1)C(=O)O	12.1% (inactive)
Cc1cc2nc(CC(=O)c3cccc([N+](=O)[O-])c3)c(=O)[nH]c2cc1C	83.4% (inactive)
COc1cc(C(=O)N/N=C/c2cccc([N+](=O)[O-])c2)cc(OC)c1OC	70.7% (inactive)
CN(C)C(C)(C)CC(C)(C)C	95.1% (inactive)
O=c1cc(-c2ccccc2)[nH]c2c1CCCC2	41.1% (inactive)
CC1(c2ccccc2)NC(=O)NC1=O (stereo not given)	101% (inactive)
CCCNC(=O)c1ccc(S(N)(=O)=O)cc1	109% (inactive)
COC(=O)c1[nH]c(=O)c(C#N)c(C(=O)OC)c1C(=O)c1ccccc1	104% (inactive)
O=C(O)[C@@H]1[C@H]2C[C@H]3c4[nH]c5ccccc5c4CCN3C[C@@H]2CC[C@@H]1O	139% (inactive)
CCCCOC(OCCCC)c1ccccc1	106% (inactive)
CC1(O)OC(COc2ccc(Cl)cc2)COC1O (stereo not given)	60.9% (inactive)
CNc1nc(NC)c2cn[nH]c2n1	101% (inactive)
CC(=O)CC(=O)N(C)C	120% (inactive)

Structure (SMILES)	growth
Nc1ccc(N=Nc2ccc(S(=O)(=O)O)cc2)c2ccccc12	88.9% (inactive)
COc1cc(OC)c2ccc(=O)oc2c1	115% (inactive)
c1ccc(Sc2ccccc2)cc1	87.4% (inactive)
Cc1ccc(/C=C2\SC(=S)N(c3ccc(F)cc3)C2=O)o1	79.1% (inactive)
COc1ccc2c(NCCCCCCCCNc3c4ccccc4nc4cc(OC)ccc34)c3ccccc3nc2c1	-85.7% (active)
O=C(NCCNC(=O)c1ccc(Cl)cc1Cl)c1ccc(Cl)cc1Cl	96.6% (inactive)
CC1C(=O)c2ccccc2CC1C(=O)O (stereo not given)	97.3% (inactive)
Cc1nc2ccccc2c2nnc(SCC(=O)N(Cc3ccccc3)c3ccccc3)n12	93.1% (inactive)
CCCCC(O)c1ccccc1 (stereo not given)	101% (inactive)
O=S(=O)(O)c1ccc(O)c2ccccc12	95.4% (inactive)
O=C1Cc2ccccc2C(=O)O1	85.4% (inactive)
Nc1nc(OCc2ccccc2)c2[nH]cnc2n1	73% (inactive)
Cc1c(C(=O)O)c(=O)n(-c2ccccc2)n1C	113% (inactive)
COc1cc(/C=C/C(=O)c2ccccc2)cc(OC)c1OC	28.8% (inactive)
O=[N+]([O-])c1ccc(-c2noc(-c3cccs3)n2)cc1	81.5% (inactive)
CC(=O)OCC1OC(OC2=C(CC=C(C)C)C(=O)c3ccccc3C2=O)C(OC(C)=O)C(OC(C)=O)C1OC(C)=O (stereo not given)	-26.7% (active)
CCCCC/C=N/Nc1nc(C)cc(=O)[nH]1	95.3% (inactive)
[O-][N+](=Nc1cccc(Cl)c1)c1cccc(Cl)c1	125% (inactive)
COc1ccc(-c2cc3c(nn2)-c2ccccc2C3=O)cc1	57.1% (inactive)
